Values joined by “and” are separate entries in the source; they are usually repeats but may differ in a detail not shown here. Identical values can stand only once. In all, about 2,300 compounds went through this assay and about 1,400 (61%) were called active. Not shown: some 29% with an inconclusive outcome. So high a share suggests a set chosen from earlier hits. This is one part of the list. Unmarked numbers belong to inactive results. The call rests on the fitted dose curve; in most records, active means well fitted inhibition curve with a large enough effect; inconclusive means small, poorly fitted or top-dose-only effect, or effect the other way; inactive means no such curve, though single readings can be large or run the other way.

We go through 59 compounds from PubChem BioAssay AID504848 (National Center for Advancing Translational Sciences (NCATS), 2011).
On the % scale 0 is the no-effect control and ±100 the full control effect; potency means the concentration at half of the fitted maximal effect.

A short description of this assay: Confirmation screen for delayed death inhibitors of the malarial parasite plastid, 96 hour incubation. Further: nearly all actives have a fitted effect of over 60% in size. Conditions: P. falciparum luciferase growth in erythrocytes; series mostly up to 28.7 µM; activity change, negative = inhibition: at the top concentration. The source says: The goal of this screen is to discover new antimalarial compounds that act by inhibiting the development of the apicoplast in the malarial parasite Plasmodium falciparum. The biochemical processes that make this organelle essential for erythrocytic stage parasites are not well understood. However, antibiotics, such as azithromycin and tetracycline, which target the apicoplast translational machinery, have a potent antimalarial effect. […] We have developed a cell-based assay that measures parasite growth based on the expression of an integrated copy of a firefly luciferase reporter. To detect small molecules that cause this "delayed death phenotype, erythrocytes infected with the luciferase-expressing parasites were incubated with compounds for either one or two generations, corresponding to 48 and 96 hours, respectively. Compounds that inhibit parasite growth in the second generation, but not the first, should be enriched in antimalarials that target the apicoplast. Growth inhibition is detected by a decrease in luciferase activity. MLPCN Grant: R21 NS059500 Assay Provider: David Fidock and Eric Ekland, Columbia University Keywords: NIH Roadmap, MLPCN, MLI, MLSMR, qHTS, NCGC, qHTS, malaria, luciferase, viability
Four microliters of culture medium (RPMI 1640 with 0.5% w/v Albumax (GIBCO), 24 mM sodium bicarbonate and 10 ug/mL gentamycin) were dispensed by a Multi-drop Combi into white solid 1536-well plates (Grenier) and 23 nL compound was added by a pin tool. Four microliters of infected erythrocytes (2% hematocrit, 0.1% parasitemia final concentration) in culture medium were dispensed and the plates incubated for 96 hours at 37 C in 5% CO2. Two microliters of luciferase detection reagent was added and luminescence was detected by a ViewLux (PerkinElmer) reader
Take `C[n+]1c2cc(N)ccc2cc2ccc(N)cc21`: the Potency was 0.562 µM (active). On the same count and under the same terms, the figure for `CC(C)(C)C(=O)C(Oc1ccc(Cl)cc1)n1ccnc1` (centres undefined) is 14.1 µM (active). As for `CC(=O)N1CC(=O)Nc2ccc(Cl)cc2C1c1ccccc1` (centres undefined), the “activity change, negative = inhibition” value was -21.6%.

Turning to `C[C@@H]1CC[C@H]2[C@@H](C)C(=O)O[C@@H]3OC4(C)CC[C@@H]1C32OO4` (some centres undefined), the Potency was 0.0398 µM (active). Take `CCC(C(=O)N1CCC2(CC1)OCCO2)n1c2ccccc2c2nc(=O)cc(C)n21` (centres undefined): the Potency was 11.2 µM (active). Same read-out and setting: the figure for `CCOc1cc2c(cc1OCC)-n1cccc1C(c1ccccc1F)NC2` (centres undefined) is 5.01 µM (active); for `C[C@@H]1CC2(CCCC[N+]2(C)C)C[C@H]1C` it is 14.1 µM (active); for `COc1ccc(-c2cc(-c3ccccc3)[n+](C)c(-c3ccccc3)c2)cc1` it is 2 µM (active).

Consider `Cc1ccc(-c2nc(NC(=O)c3ccc(S(=O)(=O)N(CCC#N)CCC#N)cc3)sc2-c2ccccc2)cc1`, for which the Potency is 11.2 µM (active). For `CC(C)CCOP(N)(=O)Oc1ccccc1` (centres undefined), the Potency is 3.98 µM (active).

With `O=C(CCl)Nc1nccs1`, the Potency is 6.31 µM (active). On the same count and under the same terms, the result for `O=C(/C=C/c1cccs1)c1cc(Cl)ccc1OC(=O)N1CCOCC1` reads 11.2 µM (active); that for `COc1ccc(Cn2c(N)c(C(=O)NCc3ccco3)c3nc4ccccc4nc32)cc1`, 3.98 µM (active). Same read-out and setting: the result for `C=C[C@H]1CN2CC[C@H]1C[C@@H]2[C@@H](O)c1ccnc2ccccc12` reads 0.199 µM (active).

On to `O=C1/C(=C/c2ccccc2)C[C@@]2(O)[C@H]3Cc4ccc(O)c5c4[C@@]2(CCN3CC2CC2)C1O5` (some centres undefined), for which the Potency was 5.01 µM (active).

With `CN(C)c1ccc(C(=O)N/N=C/C23CC[C@@H](O)CC2(O)CC[C@@H]2[C@@H]3CCC3(C)C(C4=CC(=O)OC4)CCC23O)cc1` (some centres undefined), the Potency is 12.6 µM (active). As to `Cn1c(=O)oc2cc(NC(=O)CCl)ccc21`, the Potency is 0.794 µM (active). Take `C[C@@H]1CC[C@H]2[C@@H](C)C(=O)O[C@@H]3O[C@@]4(C)CC[C@@H]1[C@]32OO4`: the Potency is 0.0398 µM (active).

As for `CC[C@H]1CN2CCc3cc(OC)c(OC)cc3[C@@H]2C[C@@H]1C[C@H]1NCCc2cc(OC)c(OC)cc21`, the Potency was 0.224 µM (active).

Turning to `CC[n+]1c(-c2ccccc2)c2cc(N)ccc2c2ccc(N)cc21`, the Potency is 0.0282 µM (active).

With `CC1=CC2/C=C(\C)CCC(O)C(O)/C=C/C(=O)C23C(=O)NC(CC(C)C)C3C1C` (centres undefined), the Potency was 12.6 µM (active). As to `Cc1ccc(C(C)C)c(OCC(=O)N2CCN(Cc3nc4cc([N+](=O)[O-])ccc4n3C)CC2)c1`, the “activity change, negative = inhibition” value is -11.1%. `CCCNS(=O)(=O)c1ccc(OCC(=O)N2CCN(Cc3ccc4c(c3)OCO4)CC2)c(C)c1`: the Potency is 11.2 µM (active). Still for that read-out and setting: the figure for `Oc1ccc(-[n+]2c(-c3ccccc3)cc(-c3ccccc3)cc2-c2ccccc2)cc1` is 0.0794 µM (active); for `CN1C2CCC1/C(=C/c1ccccn1)C(=O)/C2=C\c1ccccn1` it is 0.158 µM (active); for `CC[C@H]1CN2CCc3cc(OC)c(OC)cc3[C@H]2C[C@@H]1C[C@@H]1NCCc2cc(OC)c(OC)cc21` it is 0.501 µM (active). Turning to `C[n+]1c(-c2ccccc2)cc(-c2ccc(Cl)cc2)cc1-c1ccccc1`, the Potency is 0.891 µM (active). On the same count and under the same terms, the figure for `C[C@@H]1C[C@@H]([C@H](O)CC2CC(=O)NC(=O)C2)C(=O)[C@@H](C)C1` is 0.794 µM (active); for `C=C1C(=O)O[C@@H]2C[C@@H](C)[C@@H]3C=CC(=O)[C@@]3(C)[C@@H](O)[C@H]12` it is 2 µM (active); for `O=C(NC1CC2CCCC(C1)N2)c1ccccc1` (centres undefined) it is 5.01 µM (active). Same read-out and setting: the result for `O=[N+]([O-])c1cccc2c([As](=O)(O)O)cccc12` reads 1.12 µM (active); that for `C=C1C(O)[C@@H]2O[C@]3(CC[C@H](/C=C/C(C)[C@@H]4CC(C)=CC5(O[C@H](C[C@@](C)(O)C(=O)O)CCC5O)O4)O3)CC[C@H]2O[C@@H]1C(O)CC(C)[C@H]1OC2(CCCCO2)CCC1C` (some centres undefined), 0.0631 µM (active); that for `C=C1C(=O)O[C@@H]2C[C@@H](C)[C@@H]3C=CC(=O)[C@@]3(C)[C@@H](OC(=O)CC(=O)O[C@H]3[C@@H]4C(=C)C(=O)O[C@@H]4C[C@@H](C)[C@@H]4C=CC(=O)[C@]43C)[C@H]12`, 0.0282 µM (active). On the same count and under the same terms, the figure for `CCN(CC)Cc1cc(Nc2ccnc3cc(Cl)ccc23)ccc1O` is 89.1 nM (active) and 22.4 nM (active); for `COC(=O)C1=C(c2ccccc2OCc2ccccc2)C[C@@H]2CC[C@H]1N2C(=O)NCCOc1ccc(OC)cc1` it is 12.6 µM (active). As for `C[C@H]1C[C@@H](C)C(=O)[C@@H]([C@H](O)CC2CC(=O)NC(=O)C2)C1`, the Potency was 0.0316 µM (active). Regarding `Cc1cc2ccccn2c1C(C[N+](=O)[O-])c1c(F)cccc1Cl` (centres undefined), the Potency was 12.6 µM (active). Same read-out and setting: the result for `CN1CCc2cc3c(c4c2C1Cc1ccccc1-4)OCO3` (centres undefined) reads 0.562 µM (active).

In the case of `Cc1ccc(N2C(=O)NC(=O)/C(=C\C=C\c3ccco3)C2=O)cc1`, the “activity change, negative = inhibition” value is -0.857%. Turning to `CCOP(=O)(OCC)C(O)c1ccc(OC)cc1OC` (centres undefined), the “activity change, negative = inhibition” value was 9.71%. On the same count and under the same terms, the result for `Cn1c(O)c(C=NC2C(=O)C3(C)CCC2C3(C)C)c(=O)n(C)c1=O` (centres undefined) reads 9.58%. Take `COc1cccc(-n2c(CN3CCN(C)CC3)nc3ccc([N+](=O)[O-])cc3c2=O)c1`: the Potency was 15.8 µM (active).

On to `O=C1NC(=O)N(c2ccccc2)C(=O)/C1=C/C=C/c1ccco1`, for which the “activity change, negative = inhibition” value is -22.6%.

Regarding `CC12CC[C@H]3[C@@H](CCC4(O)C[C@H](O)CCC34/C=N/NC(=O)c3ccccc3F)C1(O)CCC2C1=CC(=O)OC1` (some centres undefined), the “activity change, negative = inhibition” value was -94.9%. As to `COC(=O)c1nc(-c2ccc3c(n2)C(=O)C(N)=C(OC)C3=O)c(N)c(-c2ccc(OC)c(OC)c2O)c1C`, the Potency was 0.251 µM (active). `C/C1=C\[C@@H](C)C/C=C/[C@H]2[C@@H]3O[C@]3(C)[C@@H](C)[C@H]3[C@H](Cc4c[nH]c5ccccc45)NC(=O)[C@]32C(=O)/C=C/C(=O)[C@@H]1O`: the Potency was 0.891 µM (active). The same measure, in the same setting: the figure for `CN1C[C@H](C(=O)N[C@]2(C)O[C@@]3(O)[C@@H]4CCCN4C(=O)[C@H](Cc4ccccc4)N3C2=O)C[C@@H]2c3cccc4[nH]cc(c34)C[C@H]21` is 2.24 µM (active).

Take `C[C@@H]1O[C@@H](O[C@H]2C[C@@H](O)[C@]3(CO)[C@@H]4C(CC[C@]3(O)C2)[C@@]2(O)CC[C@H](C3COC(=O)C3)[C@@]2(C)C[C@H]4O)[C@H](O)[C@H](O)[C@H]1O` (some centres undefined): the “activity change, negative = inhibition” value was -24%.

Take `C=CCn1c(O)c(N=Nc2c(C)n(C)n(-c3ccccc3)c2=O)c(=O)[nH]c1=S`: the Potency was 6.31 µM (active). On to `C[C@@H]1C[C@@H]2O[C@H]2/C=C\C=C\C(=O)Cc2c(Cl)c(O)cc(O)c2C(=O)O1`, for which the Potency is 7.08 µM (active).

With `COc1ccc(-n2c(C)cc(C(=O)C[N+]34CCN(CC3)CC4)c2C)cc1`, the Potency was 12.6 µM (active). Turning to `Fc1ccc(C[n+]2c(-c3ccccc3)cc(-c3ccccc3)cc2-c2ccccc2)cc1`, the Potency is 2 µM (active). Still for that read-out and setting: the figure for `CC[C@H]1CN2CCc3cc(OC)c(OC)cc3C2C[C@@H]1C[C@H]1NCCc2cc(OC)c(OC)cc21` (some centres undefined) is 0.0501 µM (active).

Turning to `O=c1oc2ccccc2c(O)c1[C@H]1c2ccc(O)cc2Oc2c1c(=O)oc1ccccc21`, the “activity change, negative = inhibition” value was 18%. For the compound `CC(C)c1oc(=O)cc2c1[C@@H](O)[C@H]1OC(=O)[C@@]3(C)CC[C@@H](O)[C@@]2(C)C13` (some centres undefined), the Potency was 7.94 µM (active). In the case of `CCn1c(=O)oc2cc(NC(=O)CCl)ccc21`, the Potency was 2 µM (active). `COc1cc(C(=O)N/N=C/C23CC[C@@H](O)CC2(O)CC[C@@H]2[C@@H]3CCC3(C)C(C4=CC(=O)OC4)CCC23O)ccc1O` (some centres undefined): the “activity change, negative = inhibition” value is -32%. Regarding `O=C(CN1CC=C(c2ccccc2)CC1)NC(=O)NCc1ccccc1`, the “activity change, negative = inhibition” value was -23%. In the case of `CC(C)c1ccc(N2C(=O)NC(=O)/C(=C\C=C\c3ccco3)C2=O)cc1`, the “activity change, negative = inhibition” value is -9.71%.
